MEKK3 PB1 HTS – MEKK3-MEK5 PB1 interaction, increase or decrease. binding response (% of control), % at 10 µM. bead-based flow cytometry, Alexa488-MEK5 binding to MEKK3; actives lie on both sides; 0 = blocked by unlabeled MEK5, 100 = vehicle. actives 1.4% (n = 290,000). Q99759;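 active means binding response more than 3 SD above or below the average of its plate-row segment, actives on both sides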;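 further: Alexa488 bead fluorescence after subtracting the streptavidin-only scavenger bead signal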
ATG4B inh – inhibitors of human ATG4B cysteine protease | Q9Y4P1 | ATG4B cleavage of LC3-PLA2, NBD-HPC fluorescence, 1 h | inhibition, % at 8.33 µM | actives 0.51% (n = 340,000) | AID 504462; in the data active means inhibition above about 40%
Target sequence (Q9Y4P1 whole entry, looked up): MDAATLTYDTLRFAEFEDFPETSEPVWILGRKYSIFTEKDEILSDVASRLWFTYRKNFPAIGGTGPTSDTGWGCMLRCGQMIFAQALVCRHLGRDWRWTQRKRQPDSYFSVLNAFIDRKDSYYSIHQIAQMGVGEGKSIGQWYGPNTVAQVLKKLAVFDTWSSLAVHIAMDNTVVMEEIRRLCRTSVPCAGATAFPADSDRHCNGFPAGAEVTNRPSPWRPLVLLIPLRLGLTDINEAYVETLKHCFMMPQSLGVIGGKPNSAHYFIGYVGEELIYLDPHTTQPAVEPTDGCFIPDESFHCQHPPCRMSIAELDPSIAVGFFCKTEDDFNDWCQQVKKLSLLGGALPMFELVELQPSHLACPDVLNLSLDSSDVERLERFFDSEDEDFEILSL
MEKK2mut PB1 HTS – signal of MEK5 binding to mutant human MEKK2 PB1 domain; AID 1530; bead flow cytometry, Alexa488-MEK5 binding to MEKK2 mutant; percent response, % at 10 µM; actives 0.35% (n = 290,000); in the data active means percent response above about 24%, passing the limit was not always enough
MEKK2wt PB1 HTS – raises or lowers MEK5 binding to wildtype human MEKK2 PB1 domain. Q9Y2U5. bead flow cytometry, Alexa488-MEK5 binding to MEKK2 WT; actives lie on both sides. binding response (% of control), % at 10 µM. actives 1.1% (n = 290,000); in the data active means binding response below about 67% or above about 130%
UBC13 inh – blocks human UBC13 polyubiquitin chain formation | TR-FRET | actives 0.47% (n = 330,000) | AID 485273 | inhibition, % at 20 µM; in the data active means inhibition above about 45%, passing the limit was not always enough
Target sequence (P61088 whole entry, looked up): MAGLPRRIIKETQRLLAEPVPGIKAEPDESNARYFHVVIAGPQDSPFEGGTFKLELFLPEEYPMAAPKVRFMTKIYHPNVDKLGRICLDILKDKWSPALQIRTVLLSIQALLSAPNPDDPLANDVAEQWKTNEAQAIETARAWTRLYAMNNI
PREPL inhibitor – human PREPL enzyme inhibition. actives 0.68% (n = 320,000). recombinant PREPL, fluorescence polarization activity-based probe. AID 2751. inhibition, % at 5.96 µM. Q4J6C6; in the data active means inhibition above about 43%;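 further: 0% = enzyme with DMSO and 100% = wells lacking enzyme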
MEKK2wt confirm – raises or lowers MEK5 binding to wildtype human MEKK2, retest. shares compounds with MEKK3 PB1 HTS. bead flow cytometry, Alexa488-MEK5 binding to MEKK2 WT; actives lie on both sides. binding response (% of control), % at 10 µM. actives 2.4% (n = 5,900). AID 1892; in the data active means binding response below about 16% or above about 210%; inactive means in between
MEKK2mut confirm – signal of MEK5 binding to mutant human MEKK2, retest. shares compounds with MEKK3 PB1 HTS. bead flow cytometry, Alexa488-MEK5 binding to MEKK2 mutant. percent response, % at 10 µM. actives 2% (n = 5,900). AID 1893; in the data active means percent response mostly above about 71%, no sharp cut-off; inactive means mostly below about 38%;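 further: higher means compound restores mutant binding toward wildtype level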
MEKK3-MEK5 inh – confirmation of inhibitors of MEK5 binding to human MEKK3 | shares compounds with MEKK3 PB1 HTS | bead flow cytometry, Alexa488-MEK5 binding to MEKK3; stronger effect = lower value | binding response (% of control), % at 10 µM | actives 1.8% (n = 5,900) | AID 1894;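 active means binding response below 72% of control, or above a set upper limit, though filed actives all read lower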;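 further: 100% = DMSO only wells and 0% = binding blocked by excess unlabeled MEK5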
Active calls of the source: *; · = no result given; [ ] = another dose, or the depositor's remark. An excerpt weighted towards active compounds, which were near 3.1% of everything screened.

SMILES	MEKK3 PB1 HTS	ATG4B inh	MEKK2mut PB1 HTS	MEKK2wt PB1 HTS	UBC13 inh	PREPL inhibitor	MEKK2wt confirm	MEKK2mut confirm	MEKK3-MEK5 inh
O=C(O)c1ccc(-c2nnc(-c3ccc([N+](=O)[O-])cc3)o2)cc1	112	-1	26*	115	0	1	98	-6	93
CN(C)CCN1C(=O)c2oc3ccc(Cl)cc3c(=O)c2C1c1cccc(Br)c1 (stereo not given)	129*	-11	14	139*	17	8	114	8	105
COCCn1nnnc1C(c1cccc(C(F)(F)F)c1)N1CCOCC1 (stereo not given)	88	-2	0	97	-5	-11	·	·	·
CCN(CC)C(=O)CSc1nc2ncc(Br)cc2[nH]1	106	-9	23	106	-5	-2	·	·	·
COc1ccc(-c2cc(C(=O)NCc3ccco3)c3ccccc3n2)c(OC)c1	93	-5	-11	84	5	4	·	·	·
CC(=O)Nc1cccc(NC(=O)c2ccc(Br)cc2)c1	98	-1	-1	100	1	6	·	·	·
O=S(=O)(c1cccc2nsnc12)N1CCN(c2ccc(F)cc2)CC1	72*[inhibitor]	2	-10	74	-9	-10	97	1	100
CC(C)C(NC(=O)C1CCCCC1)C(=O)Nc1ccccn1 (stereo not given)	101	3	25*	106	6	-1	90	-4	99
Cc1noc(C)c1S(=O)(=O)N(C)C[C@H]1Oc2c(NC(=O)C3CCCCC3)cccc2C(=O)N([C@H](C)CO)C[C@@H]1C	·	-2	·	·	15	14	·	·	·
COc1ccc(N(C(=O)CNC(=O)c2cccs2)C(C(=O)NCC2CCCO2)c2ccccc2)cc1 (stereo not given)	5.0*[inhibitor]	-9	-19	6.0*[inhibitor]	-2	-9	105	4	104
CCOC(=O)c1c(C)oc2cc(Cl)c(O)c(CN(C)C)c12	128*	-8	27	131	-12	6	108	11	106
COC(=O)C(NC(=O)c1ccccc1)(Nc1cc(C)cc(C)n1)C(F)(F)F (stereo not given)	126*	-6	6	92	2	15	104	1	101
CCC1SC2=NC(C)=C(C(=O)OCCOC)C(/C=C/c3ccccc3OC)N2C1=O (stereo not given)	124*	-15	5	116	0	0	95	-6	100
Cc1ccc(-c2nn(-c3cc(N4CCNCC4)ccc3[N+](=O)[O-])c(=O)c3ccccc23)cc1	99	3	15	145*	37	15	153	30	109
CN(C)C(CNC(=O)c1cccc(S(=O)(=O)Nc2ccc(SC(F)F)cc2)c1)c1ccccc1 (stereo not given)	·	-24	·	·	·	·	·	·	·
COc1ccccc1NC(=O)c1ccc(NC(=O)c2nc3nccc(C)n3n2)cc1	·	-3	·	·	3	3	·	·	·
N#CC1=C(N)Oc2n[nH]c(-c3cccs3)c2C1c1cccnc1 (stereo not given)	123*	2	6	108	6	9	120	6	92
O=C(CCc1nnc2ccc(NCc3ccccc3)nn12)NC1CCCC1	102	-4	9	102	1	10	·	·	·
O=C(CN1CCN(Cc2ccc(Cl)cc2)CC1)N/N=C/c1ccccc1F	68*[inhibitor]	-14	-30	57*[inhibitor]	5	9	103	0	96
CN(C)C(CNC(=O)c1cc(S(=O)(=O)N2CCOCC2)ccc1Cl)c1cccs1 (stereo not given)	·	-20	·	·	·	·	·	·	·
O=[N+]([O-])c1cccc(-c2nc3ccc([N+](=O)[O-])cc3[nH]2)c1	128*	-5	1	113	-1	18	104	4	95
COc1ccccc1CNC(=O)/C=C/c1ccc(Br)o1	95	12	-2	101	11	-3	·	·	·
O=C1CC(N2CCN(c3ccc(F)cc3)CC2)C(=O)N1c1ccc2c(c1)OCO2 (stereo not given)	2.0*[inhibitor]	-9	-84	1.0*[inhibitor]	-14	-1	103	4	102
COCCCNC(=O)/C(C#N)=C/c1c(N2CCN(c3cccc(Cl)c3)CC2)nc2c(C)cccn2c1=O	103	10	4	98	9	18	·	·	·
Nc1c(N(CCO)C(=O)/C=C/c2ccco2)c(=O)[nH]c(=O)n1Cc1ccccc1	50*[inhibitor]	-3	-4	61	-4	16	99	-8	102
SMILES	MEKK3 PB1 HTS	ATG4B inh	MEKK2mut PB1 HTS	MEKK2wt PB1 HTS	UBC13 inh	PREPL inhibitor	MEKK2wt confirm	MEKK2mut confirm	MEKK3-MEK5 inh
COc1cc2nc(N(C)C)nc(N)c2cc1OC	102	7	6	108	17	1	·	·	·
CCCC(=O)NC(=S)Nc1cccc(NC(=O)c2ccccc2)c1	117	-8	6	100	1	4	·	·	·
CCN1C(=O)c2cccc3c(NS(=O)(=O)c4ccc(NC(C)=O)cc4)ccc1c23	97	-3	-4	98	-28	5	·	·	·
CCOc1ccc(CCNC(=O)C(C)n2nc(C)n3c(cc4occc43)c2=O)cc1OCC (stereo not given)	83	-10	-44	69*[inhibitor]	-4	1	101	-2	102
CCNC(=O)COC(=O)c1cccc(Br)c1	38*[inhibitor]	-6	-13	39*[inhibitor]	7	-1	102	-6	98
COc1ccc([C@H]2/C=C\CN(C(=O)C3CCCC3)[C@@H](C)C(=O)N2Cc2ccc(F)cc2)cc1	104	-6	1	99	7	33	·	·	·
C=CCc1c(OC(C)=O)c2ccccc2n(C)c1=O	147*	8	0	104	8	0	106	3	106
COc1cc(/C=C/C(=O)O)cc(S(=O)(=O)NC2CCCC2)c1OC	107	-4	9	111	4	0	·	·	·
Cc1ccc(/C=C2\CCC3=C2OC(N)=C(C#N)C3c2ccc(C)cc2)cc1 (stereo not given)	118	10	108*	101	-41	6	92	-17	95
N=C1/C(=C/c2cccn2Cc2ccc(Cl)cc2)C(=O)N=C2SC=CN12	129*	17	-1	107	-17	-13	112	5	109
Cc1nn(CCC(N)=S)c2nc(-c3cccs3)cc(C(F)(F)F)c12	151*	12	0	104	9	-1	105	8	104
Cc1ccc(S(=O)(=O)N2CCN(C(=O)C3CCN(C(=O)c4ccc(F)cc4)CC3)CC2)c(C)c1	·	0	·	·	-5	9	·	·	·
Cc1cc(C(C)(C)C)cc(C)c1C[n+]1ccc2ccccc2c1	106	7	9	114	7	-4	·	·	·
Cc1ccc(C(=O)NN2C(=O)C3C4c5ccccc5C(c5ccccc54)C3C2=O)cc1 (stereo not given)	129*	6	3	104	-9	-1	100	5	103
